# In PubChem BioAssay AID1946 (Johns Hopkins Ion Channel Center, 2009):
# The campaign covered roughly 2,400 compounds. About 180 (7.5%) were called active. This excerpt belongs to a sample that is enriched for actives. Values without a mark were called inactive.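 Rule for the calls: active = readout below zero, meaning a drop past 3 SD under the dofetilide-free negative control mean; inactive = the rest.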
# Target: Potassium voltage-gated channel subfamily KQT member 2 (Rattus norvegicus) (UniProt O88943)
# Assay: rat KCNQ2 channel inhibition by compounds alone, confirmation, counter-screen for hERG block protector project, cell-based, CHO, FluxOR thallium flux (AID 1946)
# Conditions: CHO-KCNQ2 cells, FluxOR thallium flux fluorescence; at 10 µM; hits give low values; zero marks the 3-SD hit cutoff
# Potassium voltage-gated channel subfamily KQT member 2 (Rattus norvegicus), sequence (O88943 whole entry, looked up): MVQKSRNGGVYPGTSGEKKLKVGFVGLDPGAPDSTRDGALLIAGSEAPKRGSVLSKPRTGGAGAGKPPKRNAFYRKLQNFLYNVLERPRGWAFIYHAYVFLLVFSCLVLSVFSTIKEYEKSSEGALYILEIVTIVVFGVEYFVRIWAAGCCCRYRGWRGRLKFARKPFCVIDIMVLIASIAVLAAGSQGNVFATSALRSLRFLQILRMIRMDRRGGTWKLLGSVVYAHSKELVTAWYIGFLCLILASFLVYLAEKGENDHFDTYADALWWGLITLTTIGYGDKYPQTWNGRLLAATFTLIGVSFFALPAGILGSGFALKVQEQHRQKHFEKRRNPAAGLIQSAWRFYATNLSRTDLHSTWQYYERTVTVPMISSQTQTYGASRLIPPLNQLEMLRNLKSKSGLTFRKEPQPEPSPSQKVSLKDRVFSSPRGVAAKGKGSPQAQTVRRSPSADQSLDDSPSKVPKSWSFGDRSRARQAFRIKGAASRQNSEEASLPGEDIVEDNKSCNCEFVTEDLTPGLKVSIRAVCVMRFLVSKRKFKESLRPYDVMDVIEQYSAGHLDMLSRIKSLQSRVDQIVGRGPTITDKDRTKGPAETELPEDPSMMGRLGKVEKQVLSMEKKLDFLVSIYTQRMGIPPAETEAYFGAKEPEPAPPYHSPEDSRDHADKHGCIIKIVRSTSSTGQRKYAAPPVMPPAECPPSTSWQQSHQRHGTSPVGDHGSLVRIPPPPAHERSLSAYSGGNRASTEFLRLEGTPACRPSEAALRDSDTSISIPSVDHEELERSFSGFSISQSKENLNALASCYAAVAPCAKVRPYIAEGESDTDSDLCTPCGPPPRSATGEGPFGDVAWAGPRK
row,SMILES,activity change vs negative control
1,CCOc1ccc(NC(=O)CS(=O)CC(=O)NC2CCCc3ccccc32)cc1 (stereo not given),8.3%
2,CCOC(=O)c1sc2ncnc(NCC(c3cccs3)N(C)C)c2c1C (stereo not given),61%
3,CC1CCN(c2ccc3c(c2)S(=O)(=O)c2ccccc2C3=O)CC1,-10.9% (active)
4,COc1ccc(C(=O)NC(=S)N(Cc2ccccc2)Cc2ccccc2)cc1,51.4%
5,CC(NC(=O)c1ccc(Br)cc1)c1ccc2c(c1)CCCC2 (stereo not given),62.8%
6,O=C(NC(=S)NCCC1=CCCCC1)c1ccc(Br)o1,26.5%
7,COc1cc(/C=C2/SC(=S)N(CC(=O)O)C2=O)ccc1OCC(=O)Nc1ccc(C)c(C)c1,-3.8% (active)
8,c1ccc(Cn2ncc3c(N4CCN(C(c5ccccc5)c5ccccc5)CC4)ncnc32)cc1,-7.5% (active)
9,CC(=O)OCC1O[C@@H](O[C@@H]2C[C@H]3C(C)(C)[C@H](OC(C)=O)CC[C@]3(C)[C@H]3CC[C@]45C[C@]4(CC[C@H]5[C@@H](C)C[C@@H](O)[C@H](O)C(C)(C)O)[C@@]32C)[C@H](O)[C@@H](O)[C@@H]1O (stereo not given in full),32.4%
10,Cc1cccc(NC(=O)C(=O)NNC(=O)c2ccc(C(C)(C)C)cc2)c1,134%
11,Cc1nn(C)c(C(=O)NC(=S)Nc2ccccc2Br)c1Cl,41.3%
12,CCn1c(=S)[nH]c2sc3c(c2c1=O)CCCCC3,126%
13,Fc1ccc(N2CCN(c3ccc4c(C(F)(F)F)cc(C(F)(F)F)nc4n3)CC2)cc1,-5.3% (active)
14,CCOC(=O)Cc1csc(NC(=S)NC(=O)c2ccccc2C)n1,26.3%
15,S=c1[nH]cc(Cc2ccccc2)s1,25.1%
16,CCCCCC/C(C)=C1/SC(=S)NC1=O,94.1%
17,Oc1ccc(N2CCN(C(c3cccnc3)c3nnnn3Cc3ccccc3)CC2)cc1 (stereo not given),19.3%
18,CC(=O)CSc1ncnc2sc3c(c12)CCC(C)C3 (stereo not given),111%
19,O=C(NC(=S)NC1CCCc2ccccc21)c1ccco1 (stereo not given),28.4%
20,COc1cccc(CN(C)CC2CCCN(CCc3ccc(Cl)cc3)C2)c1OC (stereo not given),-3.8% (active)
21,Cc1oc(-c2cccs2)nc1CN1CCC(C(=O)N2CCCC2)CC1,12.1%
22,Cc1nn(CC(=O)Nc2ccc(C(=O)N3CCCC3)cc2)c(=O)c2ccccc12,32.9%
23,CCOC(=O)C1=NN(C(=O)c2cccc(Br)c2)C(O)(C(C)(C)C)C1 (stereo not given),111%
24,CCOC(=O)CSc1nnc(NC(=O)c2ccc3c(c2)OCO3)s1,5.6%
25,Cc1cc(C)c(C(=O)c2ccc(C(=O)N3CCCCC3)cc2)c(C)c1,32.9%

row,SMILES,activity change vs negative control
1,CCc1ccc(C(C)NC(=O)C2CCCC2)cc1 (stereo not given),42.6%
2,COc1ccc(C(=O)NNC(=O)C(=O)NC2CCCCC2)cc1,20.2%
3,CCOC(=O)c1c(-c2ccccc2)csc1NC(=S)NC,42%
4,Cc1cccc(NC(=S)NC(=O)c2ccco2)c1C,77.7%
5,COc1ccc(CS(=O)(=O)CC2(O)CCN(C(=O)c3cccc(C(F)(F)F)c3)CC2)cc1,-2.4% (active)
6,C/C(=N\NC(N)=S)c1ccncc1,19.1%
7,CC(C)(C)OC(=O)NCCCC(CCCNC(=O)OC(C)(C)C)C(=O)O,-1.1% (active)
8,O=C(COC(=O)C1CCC(=O)N1)Nc1cc(Cl)ccc1Cl (stereo not given),4.6%
9,Oc1c(Br)cc(Cl)cc1C=Nc1ccccc1Br,57.7%
10,CC(C)OC(=O)c1c(NS(=O)(=O)c2ccccc2)sc2c1CCCC2,31%
11,C=CCn1c(O)c(N=NC(=S)Nc2ccc(OC)cc2)c2ccccc21,39.5%
12,COC(=O)c1c(NC(=S)Nc2ccc(F)cc2[N+](=O)[O-])sc2c1CCCCC2,25.2%
13,O=C(NC(=S)Nc1nc2ccccc2s1)c1cccs1,38.4%
14,Cc1c(-c2ccccc2)sc2nc[nH]c(=S)c12,75%
15,O=C(NC(=S)NNC(=O)c1cccs1)c1ccc(Br)o1,18.8%
16,O=C(COc1ccc(C(=O)c2ccccc2)cc1)Nc1cccnc1,-20.5% (active)
17,Oc1c(Br)cc(Br)cc1CNc1cccc2cccnc12,-1.8% (active)
18,CCN(Cc1ccccc1)C(=S)NC(=O)c1ccccc1Br,96.1%
19,Fc1cccc2sc(Nc3nc4c(F)cccc4s3)nc12,30.2%
20,Cc1ccc(S(=O)(=O)NC(=S)NC2CCCCC2)cc1,19.8%
21,O=C(COc1ccc(Cl)cc1)N1CCN(Cc2ccc3c(c2)OCO3)CC1,22.9%
22,COc1ccc(/C=C/C(=O)NC(=S)NNC(=O)c2cccs2)cc1,6.5%
23,O=C(/C=C/Nc1ccc(F)c(F)c1)c1cccs1,-2.9% (active)
24,CC1CC(C)CN(CCCNC(=O)Cc2c(C(=O)O)[nH]c3ccccc23)C1 (stereo not given),-0.3% (active)
25,COc1cccc(C(=O)NNC(=O)C(=O)Nc2cccc3ccccc23)c1,91%
